In one test the target is C2orf76. Description: pooled miR-30 sensor sort-seq; sequence = guide strand. The note with it: shRNA.
The sequence TAAAGGGATATCTTGCTTTAGA showed a sensor-assay potency score (higher = more potent) of -0.915.

With TTTCACTGGCGATTCCAGCTGC, the sensor-assay potency score (higher = more potent) came to 0.205.

On to TTTGTCTTTGATTTATGTGCTT, for which the sensor-assay potency score (higher = more potent) was -0.117.

In turn, TGTAGTTCTTATAATCTTCTTC came in with a sensor-assay potency score (higher = more potent) of 0.298.

Consider TCTTCTTTCAGCAGGAGTCTTT, for which the sensor-assay potency score (higher = more potent) was -0.508.

As for TATCTTGCTTTAGAAATACGAT, the sensor-assay potency score (higher = more potent) was -1.11.

TTTCAGAGTGCTGTCTTCTTTC yielded a sensor-assay potency score (higher = more potent) of 0.204.

Sequence TATAATTTCTGAATGGTGGTGG yielded a sensor-assay potency score (higher = more potent) of 1.01.

Sequence TTCGTCATCTTCCAAACTCAAC yielded a sensor-assay potency score (higher = more potent) of -1.74.

The sequence TTTGTAGTTCTTATAATCTTCT gave a sensor-assay potency score (higher = more potent) of -0.217.

On to TTGTCTTTGATTTATGTGCTTG, for which the sensor-assay potency score (higher = more potent) was -0.405.

In the next test the target is C2orf79. The description is as above. To be noted: shRNA.
In turn, TTTCGTAACACCAAGTATTGTA had a sensor-assay potency score (higher = more potent) of 0.279.

For TTGTGATAGATCCTTTCGTAAC, the sensor-assay potency score (higher = more potent) is -1.71.

Sequence TACAAGTGGCGATATTCTCTGG gave a sensor-assay potency score (higher = more potent) of -0.432.

In the case of TATTGTACCAGGACCTGCGGCT, the sensor-assay potency score (higher = more potent) is -0.203.

In the case of TTTAGGGTGGTCTCATCTGGGG, the sensor-assay potency score (higher = more potent) is -0.919.

Sequence TTCTGTTGCAGGGTCTCGGCCA came in with a sensor-assay potency score (higher = more potent) of -0.447.

For the sequence TTAGGGTGGTCTCATCTGGGGC, the sensor-assay potency score (higher = more potent) was -1.64.

As for TTCGTAACACCAAGTATTGTAC, the sensor-assay potency score (higher = more potent) is -0.56.

TAACACCAAGTATTGTACCAGG yielded a sensor-assay potency score (higher = more potent) of -0.742.

TAGATCCTTTCGTAACACCAAG yielded a sensor-assay potency score (higher = more potent) of -1.46.

In the case of TCTTCTGTTGCAGGGTCTCGGC, the sensor-assay potency score (higher = more potent) was -1.21.

Take TTGCTCAAGCCACAGCATGTGG: the sensor-assay potency score (higher = more potent) is -1.1.

(Values after the OligoGym collection.)
Further: reference of the scale not given here.
